Results on 5 compounds are retold here after PubChem BioAssay.

Where “and” joins values, the source holds several entries; their conditions need not be identical. Equal entries are not always repeated. Calls of active or inactive are those of the source.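 How the source made its calls, unless noted: active means compounds whose cell count with miR-34 switched on is under 0.7 times the count with it off; inactive means the rest.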

Experiment [1] in a line: liver-stage malaria parasite growth inhibition, primary screen, cell-based, HepG2, luciferase luminescence, HepG2 viability (AID 624349; in the data active means parasite load remaining mostly below about 12%, no sharp cut-off; inactive means mostly above about 10%;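 further: 100% = mean of DMSO negative control wells on the same plate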). The following applies: P. berghei liver stage in HepG2, luciferase luminescence, concentration not given here; parasite load remaining: stronger effect = lower value; viability: measured here: HepG2 viability without parasites.
The nature of experiment [2]: stimulators of nuclear beta-catenin in C2C12, primary screen, imaging, WNT3A-conditioned medium, mouse C2C12, NPC library (AID 1117326; in the data active means nuclear beta-catenin stimulation mostly above about 4.2%, no sharp cut-off; inactive means mostly below about 10%; further: reference of the scale not given here). To be noted: stronger effect = higher value.
Experiment [3] in a line: stimulators of insulin release from INS-1E, primary screen, cell-based, 5 mM glucose, NPC library (AID 1117329;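 active means compound raises insulin release from rat beta cells at 5 mM glucose, no numeric limit stated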; further: reference of the scale not given here). To be noted: rat INS-1E insulin secretion, at 10 µM, stronger effect = higher value.
A short description of experiment [4]: growth inhibition of GSK3B-pretreated HCT116 cells – cell-based, CellTiter-Glo, 0.2 to 20 µM (AID 1117336;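 active means compounds lowering colon cancer cell viability after pretreatment blocking the GSK3B kinase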). The following applies: HCT116 viability after GSK3B inhibitor, at 20 µM, stronger effect = higher value.
Experiment [5] in a line: inhibition of endothelial tube formation, primary screen, imaging, VEGF stimulated, CD31 staining, tube area, NPC library (AID 1117340;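 active means compound that reduces growth-factor-driven endothelial tube area in a mixed cell culture, no cutoff stated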). The following applies: VEGF-stimulated ADSC/ECFC co-culture, at 10 µM, stronger effect = higher value.
Experiment [6] is described as follows: glucagon-like peptide 1 release enhancers, primary assay, NCI-H716 cell line, NPC library (AID 1117341;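 active means compound raises GLP1 secretion from the human gut endocrine cells, with no numeric limit stated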; further: reference of the scale not given here). The following applies: NCI-H716 cells, at 10 µM, stronger effect = higher value.
The nature of experiment [7]: HCT116 colon cancer cell growth inhibition, primary screen, CellTiter-Glo luminescence, NPC library (AID 1117342;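 active means compounds that lower survival of HCT116 colon cancer cells in the luminescence readout, no numeric limit stated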). The following applies: at 20 µM (top of the series).
Experiment [8] in a line: CellTiter-Glo luminescent readout of SW480 viability loss, NPC library primary (AID 1117343;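 active means compounds that lower viability of the colon cancer cells in the luminescence readout, with no numeric limit stated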). To be noted: CellTiter-Glo luminescence; at 20 µM (top of the series) unless noted.
The nature of experiment [9]: decreased DLD-1 cellular survival, CellTiter-Glo luminescent readout, NPC compound collection, primary HTS (AID 1117346;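 active means compounds that lower survival of DLD-1 colon cancer cells in the luminescence readout, no cutoff given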). The following applies: DLD-1 viability, CellTiter-Glo luminescence; at 20 µM (top of the series).
The subject of experiment [10] is Aerobactin synthetase IucA (Klebsiella pneumoniae). Briefly: IucA aerobactin synthetase inhibitors, biochemical, Tocris library, absorbance (AID 1345561; call rule not given here;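 further: 100% = enzyme without compound and 0% = no enzyme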). The following applies: purified IucA enzyme assay, absorbance (OD) read-out; stronger effect = lower value;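 tested at 8 µM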.
Experiment [11] in a line: sensitizers of A549 cells to miR-34 induction, primary screen, imaging, A549 dox-inducible miR-34, nuclei and caspase counts (AID 1347080). The following applies: A549 miR-34 inducible, Hoechst nuclei count, 48 h.
Experiment [12] is described as follows: survival rescue of mitochondrial mutant cells in low glucose, primary screen, MELAS cybrids, Rieske KO mouse fibroblasts, CellTiter-Glo (AID 1508586;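 active means mean z-score across replicates of 1.96 or higher in either the MELAS or the Rieske mutant cell line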;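 further: z relative to plate mean and SD of compound and empty wells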).
The nature of experiment [13]: viability rescue of complex I mutant cybrids, primary screen, cell-based, galactose medium, ATP luminescence (AID 1645843;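 active means z-score of at least 1.8 in each of two replicates, scored against plate mean and spread of sample wells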;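 further: positive z means more ATP and so rescue of galactose-driven cybrid death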). The following applies: complex I mutant cybrid cells, 72 h, stronger effect = higher value.
[14] abbreviates: stronger effect = lower value, cell number ratio, induced over uninduced.
Where [15] appears, read: measured here: relative caspase fold change +Dox/-Dox.
Setting [16] is: measured here: total cells with miR-34 induction, stronger effect = lower value.
Setting [17] is: measured here: total cells without miR-34 induction.
The mark [18] stands for this setting: MELAS cybrid survival, CellTiter-Glo 48 h, stronger effect = higher value.
The mark [19] stands for this setting: Rieske KO mouse fibroblast survival, CellTiter-Glo 72 h.

In the case of `Cc1ccc2c(c1)c1c3n2CCNC3CCC1` (stereo not drawn), the parasite load remaining in experiment [1] is 192% (inactive). In experiment [1], this compound showed a viability of 76.9%. Also, the nuclear beta-catenin stimulation was 3% (inactive) in [2] (at 10 µM) and 2% in experiment [2] (stimulation, at 2 µM). The insulin secretion stimulation in [3] was 0.5% (inactive). Also, the viability decrease in experiment [4] was -63.6% (inactive). In addition, the tube area decrease in experiment [5] was 18.5% (inactive). Also, the GLP1 secretion stimulation in [6] was 11.2% (inactive). For the same compound, the inhibition of viability in experiment [7] is 44% (inactive). Further, the viability decrease (inhibition) in [8] is 73.4% (active); in experiment [9], 29.4% (inactive). Also, in experiment [10], the remaining activity was 98.7% (inactive). The fold change is 0.931 (inactive) and 0.909 (inactive) in experiment [11] (setting [14]); 0.816 and 0.659 in [11] (setting [15]). Moreover, the cell count in [11] (setting [16]) is 8540 and 8100; in experiment [11] (setting [17]), 9170 and 8920. Further, the z-score in [12] (setting [18]) is 0.468 (inactive); in [12] (setting [19]) it was -0.847; in [13], -0.41 (inactive).

With `NC(=O)n1c(O)c(C(=O)c2cccs2)c2cc(Cl)ccc21`, the nuclear beta-catenin stimulation in [2] (at 10 µM) is -0.2% (inactive); in experiment [2] (stimulation, at 2 µM), -0.7%. Moreover, the insulin secretion stimulation in [3] is 0.2% (inactive). Moreover, the viability decrease in experiment [4] is 106% (active). For the same compound, in experiment [5], the tube area decrease was 58.6% (active). Besides, the GLP1 secretion stimulation in experiment [6] is -0.5% (inactive). Also, the inhibition of viability in [7] was 102% (active). Besides, the viability decrease (inhibition) in [8] is 128% (active); in experiment [9] it was 97.5% (active). Also, the remaining activity in experiment [10] is 121% (inactive). The fold change was 0.969 (inactive) in experiment [11] (setting [14]) and 1.95 in experiment [11] (setting [15]). Moreover, the values for the cell count in experiment [11] (setting [16]) and in experiment [11] (setting [17]) were 7020 and 7250, respectively. Besides, the z-score in [13] is -0.475 (inactive).

In the case of `O=C(O)Cn1c(C(=O)Nc2nc(-c3ccccc3Cl)cs2)cc2ccccc21`, the nuclear beta-catenin stimulation in experiment [2] (at 10 µM) was 0.7% (inactive); in [2] (stimulation, at 2 µM) it was -0.5%. Further, the insulin secretion stimulation in experiment [3] is 0.05% (inactive). The viability decrease in experiment [4] was 104% (active). For the same compound, the tube area decrease in experiment [5] is 47.9% (active). For the same compound, the GLP1 secretion stimulation in [6] is 5.4% (inactive). Further, the inhibition of viability in experiment [7] is 72.1% (active). For the same compound, the viability decrease (inhibition) in [8] was 102% (active); in experiment [9] it was 60.6% (active). Further, in [10], the remaining activity was 99.8% (inactive). The fold change in [11] (setting [14]) is 0.989 (inactive); in experiment [11] (setting [15]), 1.35. Further, the cell count in experiment [11] (setting [16]) stood at 8300; in experiment [11] (setting [17]), 8400. Besides, the z-score in experiment [13] was 1.2 (inactive).

Take `CN=C(NC#N)Nc1ccc(C2=NNC(=O)CC2C)cc1` (stereo not drawn): the parasite load remaining in experiment [1] was 25% (inactive). The viability in experiment [1] came to 67%. Moreover, the nuclear beta-catenin stimulation in experiment [2] (at 10 µM) was -0.7% (inactive); in experiment [2] (stimulation, at 2 µM), -0.1%. Also, in [3], the insulin secretion stimulation is 0.3% (inactive). Besides, the viability decrease in experiment [4] was -15.4% (inactive). The tube area decrease in experiment [5] was -8.1% (inactive). In [6], the GLP1 secretion stimulation is -1.9% (inactive). For the same compound, the inhibition of viability in experiment [7] was -3.9% (inactive). The viability decrease (inhibition) in [8] was 4.1% (inactive); in experiment [9], -10.5% (inactive). For the same compound, in [10], the remaining activity was 117% (inactive). Besides, the fold change in [11] (setting [14]) is 0.976 (inactive) and 0.925 (inactive) and 0.857 (inactive); in [11] (setting [15]), 0.912 and 0.898 and 1.1. Besides, the cell count in experiment [11] (setting [16]) is 6170 and 8930 and 9670; in [11] (setting [17]), 6320 and 9660 and 11300. Also, the z-score is 0.199 (inactive) in experiment [12] (setting [18]); 0.162 in [12] (setting [19]); 0.095 (inactive) and 0.625 (inactive) in experiment [13].

Turning to `CCC(CC)(CC(=O)Nc1cccc(/C=C/c2nc(C3CCC3)cs2)c1)C(=O)O`, the nuclear beta-catenin stimulation in [2] (at 10 µM) is 0% (inactive); in [2] (stimulation, at 2 µM), 0.1%. Further, the insulin secretion stimulation in experiment [3] is 1% (inactive). Further, the viability decrease in experiment [4] was 96.6% (active). Moreover, the tube area decrease in experiment [5] is 5.4% (inactive). Besides, the GLP1 secretion stimulation in experiment [6] was 1.7% (inactive). The inhibition of viability in experiment [7] is 42.9% (inactive). The viability decrease (inhibition) was 41% (inactive) in experiment [8] and 70.9% (active) in experiment [9]. Moreover, the remaining activity in experiment [10] was 89.3% (inactive). The fold change in [11] (setting [14]) is 0.829 (inactive); in [11] (setting [15]) it was 1.27. The values for the cell count in [11] (setting [16]) and in experiment [11] (setting [17]) were 7300 and 8810, respectively. Also, the z-score in [13] is 2.4 (active).
